Screening results deposited in PubChem by The Scripps Research Institute Molecular Screening Center.
CHO-K1 Ca ag: nonselective activator or artifact in parental CHO-K1 cells; AID 602248; Fluo-8 calcium fluorescence; scaled to maximal ATP response, vehicle zero; 360,000 compounds, 0.48% hits; activation, % at 3 µM; in the data active = activation above about 15%;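 note: untransfected CHO-K1 host cells lacking M1 receptor as counterscreen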
M1 PAM: potentiates human M1 receptor response to acetylcholine; CHO-K1 hM1, Fluo-8 calcium fluorescence, ACh EC20; 0% = ACh EC20, 100% = maximal ACh; P11229; activation, % at 3 µM; 360,000 compounds, 0.088% hits; AID 588819; in the data active = activation above about 19%, passing the limit was not always enough
Target sequence (P11229 whole entry, looked up): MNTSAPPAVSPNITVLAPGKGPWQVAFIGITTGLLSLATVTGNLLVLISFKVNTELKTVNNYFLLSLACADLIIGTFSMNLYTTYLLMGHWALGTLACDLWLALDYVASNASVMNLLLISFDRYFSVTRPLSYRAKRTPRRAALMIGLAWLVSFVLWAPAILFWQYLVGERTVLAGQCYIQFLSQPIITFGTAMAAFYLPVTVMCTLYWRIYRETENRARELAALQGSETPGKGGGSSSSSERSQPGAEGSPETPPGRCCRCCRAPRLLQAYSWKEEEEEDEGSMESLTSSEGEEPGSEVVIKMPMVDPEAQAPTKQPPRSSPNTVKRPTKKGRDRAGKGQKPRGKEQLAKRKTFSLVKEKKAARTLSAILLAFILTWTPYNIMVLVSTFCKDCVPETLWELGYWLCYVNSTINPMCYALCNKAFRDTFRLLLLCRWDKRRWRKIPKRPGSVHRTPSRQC
M1 antag: human CHRM1 antagonism | AID 588852 | CHO-K1 hM1, Fluo-8 calcium fluorescence, ACh EC80 antagonist | inhibition, % at 3 µM | P11229 | 360,000 compounds, 1.3% hits;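 active = percent inhibition above its own plate's cutoff, namely the mean of that plate's compound wells plus 3 SD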;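 note: peak over basal fluorescence ratio during 140 s after agonist addition; 0% = ACh EC80 plus DMSO and 100% = DMSO alone without agonist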
CHO-K1 Ca antag: nonselective inhibitor or artifact in parental CHO-K1 cells. ATP-induced calcium, Fluo-8 fluorescence. inhibition, % at 3 µM. 360,000 compounds, 0.6% hits. AID 602250;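 active = inhibition above a per-plate cutoff, the plate's mean sample inhibition plus 3 SD, cut at about 24% in these data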;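 note: 0% = DMSO plus EC80 ATP and 100% = DMSO alone without ATP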
M1 PAM parental: counter-screen for M1 PAMs: effect in parental CHO-K1 cells. 360,000 compounds, 0.02% hits. activation, % at 3 µM. ATP EC20, Fluo-8 calcium fluorescence; 0% at ATP EC20, 100% at ATP max. AID 602247;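 active = activation above the run cutoff, the mean activation of all test compounds plus 3 SD, cut at about 40% in these data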;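 note: peak over basal fluorescence ratio in a 140 s read after ATP addition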
CHRM1 agonist: activates human CHRM1 receptor; CHO-K1 hM1, Fluo-8 calcium fluorescence, agonist mode; 0% DMSO, 100% acetylcholine EC100; activation, % at 3 µM; 360,000 compounds, 0.33% hits; AID 588814; P11229;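 active = activation above the run's mean compound activation plus 3 SD, cut at about 16% in these data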;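 note: peak over basal fluorescence ratio within a 140 s kinetic read after compound addition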
An asterisk follows results filed as active. This is a sample that favours compounds with a hit; in the whole collection about 2.3% have one here.

`Cc1ccc(-c2nc(CS(=O)CC(=O)NCc3ccccc3)c(C)o2)cc1` (stereo unspecified) gave CHO-K1 Ca ag 0, M1 PAM 24*, M1 antag -15, CHO-K1 Ca antag -20, M1 PAM parental 23 and CHRM1 agonist 5.
O=c1cc(-c2ccccc2)nc(/C=C/c2ccccc2)[nH]1 was read as CHO-K1 Ca ag 17*, M1 PAM 10, M1 antag -6, CHO-K1 Ca antag -2, M1 PAM parental 17 and CHRM1 agonist 10.
Screening Cc1ccc(S(=O)(=O)n2c(=O)oc3ccccc32)cc1 returned CHO-K1 Ca ag 3, M1 PAM 2, M1 antag -10, CHO-K1 Ca antag -1, M1 PAM parental 11 and CHRM1 agonist 0.
For CC(C)(C)NC(=O)CSc1nnc(-c2ccncc2)o1 the results were CHO-K1 Ca ag 0, M1 PAM 4, M1 antag -3, CHO-K1 Ca antag 25*, M1 PAM parental 1 and CHRM1 agonist -3.
Cc1cc(N(C)C)cc(C)c1N=Nc1cc[n+]([O-])cc1 was read as CHO-K1 Ca ag -1, M1 PAM 12, M1 antag -19, CHO-K1 Ca antag -6, M1 PAM parental 10 and CHRM1 agonist -6.
Cc1ccc(S(=O)(=O)NCCC(=O)N2CCN(c3cccc(Cl)c3)CC2)cc1C was read as CHO-K1 Ca ag 6, M1 PAM 6, M1 antag -11, CHO-K1 Ca antag -7, M1 PAM parental 4 and CHRM1 agonist -1.
COc1cc(C)c(CN2CCC(Oc3ccc(C(=O)N4CCCC4)cc3)CC2)cc1C was read as CHO-K1 Ca ag 1, M1 PAM 1, M1 antag -6, CHO-K1 Ca antag -11, M1 PAM parental 7 and CHRM1 agonist -5.
`Cc1ccccc1N1C(=O)C2ON(c3ccccc3)C(c3ccco3)C2C1=O` (stereo unspecified) gave CHO-K1 Ca ag 16*, M1 PAM -3, M1 antag 6, CHO-K1 Ca antag 5, M1 PAM parental 4 and CHRM1 agonist 5.
`CC(=O)c1cccc(OCc2cc(C(=O)N3CCSCC3)no2)c1` gave CHO-K1 Ca ag 11, M1 PAM 6, M1 antag -7, CHO-K1 Ca antag 0, M1 PAM parental -2 and CHRM1 agonist -2.
For CS(=O)(=O)N1CCCCC1c1cc(C(=O)Nc2ccccc2Cl)no1 (stereo unspecified) the results were CHO-K1 Ca ag 0, M1 PAM 8, M1 antag -17, CHO-K1 Ca antag -16, M1 PAM parental 21 and CHRM1 agonist -3.
Screening CN1CCC(=C2c3ccccc3C(O)c3ccccc32)CC1 (stereo unspecified) returned CHO-K1 Ca ag 0, M1 PAM -35, M1 antag 100*, CHO-K1 Ca antag -10, M1 PAM parental 9 and CHRM1 agonist -11.
Screening COc1cccc(C(=O)C2CCCN(Cc3cn(CC(N)=O)c4ccccc34)C2)c1 (stereo unspecified) returned CHO-K1 Ca ag 0, M1 PAM -3, M1 antag 0, CHO-K1 Ca antag 32*, M1 PAM parental -11 and CHRM1 agonist -13.
`O=C1CC(=C(c2ccccc2)c2ccccc2)C(=O)N1CCCN1CCN(c2cccc(Cl)c2)CC1` gave CHO-K1 Ca ag 0, M1 PAM -20, M1 antag 38*, CHO-K1 Ca antag -19, M1 PAM parental 22 and CHRM1 agonist -5.
`CCOC(=O)Cc1csc(NC(=O)c2csc(C)c2)n1` gave CHO-K1 Ca ag 8, M1 PAM 3, M1 antag -5, CHO-K1 Ca antag -1, M1 PAM parental 8 and CHRM1 agonist 0.
`O=C(Nc1cccc(Cl)c1N1CCCC1)c1ccc([N+](=O)[O-])o1` gave CHO-K1 Ca ag 0, M1 PAM 8, M1 antag 2, CHO-K1 Ca antag 1, M1 PAM parental 8 and CHRM1 agonist 0.
COc1ccc(S(=O)(=O)N2CCN(C(=O)c3cccnc3)CC2)cc1OC was read as CHO-K1 Ca ag 1, M1 PAM 4, M1 antag -13, CHO-K1 Ca antag -10, M1 PAM parental 9 and CHRM1 agonist -4.
For COc1ccccc1NC(=S)NCC1CCCO1 (stereo unspecified) the results were CHO-K1 Ca ag -1, M1 PAM -2, M1 antag 5, CHO-K1 Ca antag 24*, M1 PAM parental -14 and CHRM1 agonist -3.
`Cc1cc(O)c(C(=O)/C=C/c2ccccc2O)c(=O)o1` gave CHO-K1 Ca ag 3, M1 PAM 9, M1 antag -15, CHO-K1 Ca antag 24*, M1 PAM parental 9 and CHRM1 agonist -1.
For CCCOc1ccc(C(=O)CCNC(Cc2c[nH]c3ccccc23)C(=O)O)cc1 (stereo unspecified) the results were CHO-K1 Ca ag 0, M1 PAM 9, M1 antag -15, CHO-K1 Ca antag -8, M1 PAM parental 1 and CHRM1 agonist -3.
`O=C(CN(C(=O)CNC(=O)c1ccco1)c1cccc(F)c1)NC1CCCCC1` gave CHO-K1 Ca ag 0, M1 PAM 18, M1 antag -4, CHO-K1 Ca antag -11, M1 PAM parental 1 and CHRM1 agonist 3.
Screening COC(=O)C[C@H]1C[C@@H]2c3cc(NC(=O)CN(C)C)ccc3O[C@@H]2[C@H](CO)O1 returned CHO-K1 Ca ag 1, M1 PAM 9, M1 antag -19, CHO-K1 Ca antag -11, M1 PAM parental 17 and CHRM1 agonist -1.
C/C(=N\NC(=O)CSc1nc(C)cc(C)n1)c1cccc([N+](=O)[O-])c1 was read as CHO-K1 Ca ag 0, M1 PAM 9, M1 antag -12, CHO-K1 Ca antag -13, M1 PAM parental 41* and CHRM1 agonist -8.
Screening CC(C)c1nc2c(c(=O)c3ccccc3n2C)c(=O)n1CCc1ccccc1 returned CHO-K1 Ca ag 21*, M1 PAM -25, M1 antag 34, CHO-K1 Ca antag -6, M1 PAM parental 14 and CHRM1 agonist 20*.
`O=C(CSc1nnc(NC(=O)c2c(F)cccc2F)s1)NC1CCCC1` gave CHO-K1 Ca ag 0, M1 PAM -7, M1 antag 8, CHO-K1 Ca antag -6, M1 PAM parental -19 and CHRM1 agonist -2.
